Experimental data as given in PubChem BioAssay AID651650 (Sanford-Burnham Center for Chemical Genomics, 2012).

Target: Neuropilin-1 (Homo sapiens) (UniProt O14786)
Test: blockers of CendR peptide binding to NRP-1 – biochemical, FP and AlphaScreen panel, dose response (AID 651650)
Conditions: NRP-1 b1b2 / RPARPAR peptide binding, FP or AlphaScreen; run 1, at 100 µM (top of the series)

Chain of Neuropilin-1 (Homo sapiens) (O14786 whole entry, looked up): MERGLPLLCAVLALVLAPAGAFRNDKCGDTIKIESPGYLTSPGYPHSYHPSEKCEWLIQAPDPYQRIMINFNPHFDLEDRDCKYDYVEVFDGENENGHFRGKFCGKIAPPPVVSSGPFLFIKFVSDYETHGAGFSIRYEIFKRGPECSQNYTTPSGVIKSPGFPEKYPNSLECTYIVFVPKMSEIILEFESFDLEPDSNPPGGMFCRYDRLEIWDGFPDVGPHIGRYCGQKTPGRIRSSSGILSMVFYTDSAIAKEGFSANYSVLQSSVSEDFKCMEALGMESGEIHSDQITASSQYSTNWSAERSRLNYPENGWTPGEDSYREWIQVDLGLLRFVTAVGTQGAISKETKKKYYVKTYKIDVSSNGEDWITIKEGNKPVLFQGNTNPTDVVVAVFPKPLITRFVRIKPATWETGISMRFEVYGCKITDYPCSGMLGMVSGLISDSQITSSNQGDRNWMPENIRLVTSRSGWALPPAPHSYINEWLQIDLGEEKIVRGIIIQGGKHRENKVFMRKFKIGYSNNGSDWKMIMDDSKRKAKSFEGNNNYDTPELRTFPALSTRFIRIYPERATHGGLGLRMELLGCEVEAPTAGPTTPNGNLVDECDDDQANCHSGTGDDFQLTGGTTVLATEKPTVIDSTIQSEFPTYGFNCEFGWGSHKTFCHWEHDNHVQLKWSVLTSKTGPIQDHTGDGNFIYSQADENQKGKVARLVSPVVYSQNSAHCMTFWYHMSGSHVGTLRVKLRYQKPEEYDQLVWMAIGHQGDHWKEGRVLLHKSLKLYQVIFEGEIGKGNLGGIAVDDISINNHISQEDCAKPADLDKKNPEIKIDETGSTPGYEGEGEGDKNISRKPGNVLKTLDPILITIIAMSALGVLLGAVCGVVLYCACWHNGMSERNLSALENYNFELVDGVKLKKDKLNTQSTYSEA

Structure (SMILES) | inhibition
O=C(Nc1ccc(N2CCOCC2)cc1)c1cc(-n2cnnc2)ccc1Cl | 55%
CN1CCC(=NNC(=O)c2ccco2)CC1 | 17.4%
COc1cc(C(=O)OCC(=O)Nc2c(F)c(F)c(F)c(F)c2F)cc(OC)c1OC | 17.8%
CN(C)/C=C/c1c([N+](=O)[O-])c2ccc(O)cc2n1-c1ccccc1 | 39.4%
CCc1cccc(NC(=O)CCc2c(C)nn(-c3ccc(N4CCOCC4)nn3)c2C)c1 | 75.8%
CCn1c(=O)c(C(=O)NCCNCCO)c(O)c2ccccc21 | 26.5%
